This is part of a sample that, as a whole, favours compounds with a hit. Of some 83,000 tested, about 20% had one in any assay.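 Interpretation: 100, growth as untreated; towards 0, rising growth inhibition; 0, no net growth; 0 to -100, cell death. Compounds scoring below 10 were considered active.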 Values without a mark were called inactive. The source made the active and inactive calls.
Assays:
Experiment in all cases: NCI-60 one-dose screen, 48 h (100 = growth as untreated, 0 = no growth, -100 = all killed)
Conditions in all cases: 10 µM
[1] = test system: RPMI-8226 leukemia
[2] = test system: OVCAR-8 ovarian
[3] = test system: OVCAR-5 ovarian
[4] = test system: OVCAR-4 ovarian
[5] = test system: SK-OV-3 ovarian
[6] = test system: IGROV1 ovarian
[7] = test system: OVCAR-3 ovarian
[8] = test system: HS 578T breast
[9] = test system: NCI/ADR-RES ovarian
[10] = test system: T-47D breast
[11] = test system: BT-549 breast
[12] = test system: MDA-MB-435 melanoma
[13] = test system: SW-620 colon
[14] = test system: MCF7 breast
[15] = test system: HCT-116 colon
[16] = test system: HCC-2998 colon
[17] = test system: KM12 colon
[18] = test system: MDA-MB-468 breast
[19] = test system: SR leukemia

Row | SMILES | growth [1] | growth [2] | growth [3] | growth [4] | growth [5] | growth [6] | growth [7] | growth [8] | growth [9] | growth [10] | growth [11] | growth [12] | growth [13] | growth [14] | growth [15] | growth [16] | growth [17] | growth [18] | growth [19]
1 | O=C1NC(=NC23CC4CC(CC(C4)C2)C3)N/C1=C\c1ccc2ncccc2n1 | -23.3% (active) | 2.33% (active) | -40.4% (active) | -24.7% (active) | -10.5% (active) | -6.63% (active) | -22.3% (active) | -24.3% (active) | -21% (active) | -9.66% (active) | -81.3% (active) | -11.4% (active) | 2.73% (active) | -19.4% (active) | 17.9% | 3.26% (active) | -0.698% (active) | -63% (active) | –
2 | Nc1cccnc1/C=N/NC(=S)NCCNC(=O)c1ccc(-n2nc(-c3ccccc3O)nc2-c2ccccc2O)cc1 | -3.08% (active) | 14.6% | 26.3% | 22.1% | 17.1% | 12.5% | 39.6% | 34.6% | 67.4% | 7.42% (active) | -5.4% (active) | 53.8% | 58.5% | 5.17% (active) | 7.1% (active) | -7.32% (active) | 11.6% | – | –
3 | Cc1ccc(-c2cc(C(=O)N=Nc3c(O)[nH]c4ccccc34)c3ccccc3n2)cc1 | – | -15.8% (active) | 69.4% | 1.61% (active) | 91.2% | 60.1% | -65.7% (active) | 12.4% | -16.9% (active) | 43.8% | – | 5.71% (active) | 8.14% (active) | 6.61% (active) | -15.8% (active) | 48.4% | 23.9% | – | 5.31% (active)
4 | Cc1ccc(C(=O)NCCCNc2nc(Nc3ccc(N4CCN(C)CC4)cc3)nc3ccsc23)cc1 | 10.1% | 29.2% | 69.1% | 39.6% | 92.9% | 69.2% | 31% | 66.9% | 46.5% | 4.51% (active) | 65.4% | 43.9% | 31.6% | 16.6% | 9.28% (active) | 43.7% | 37.2% | 45.4% | –
5 | C=C[C@H]1[C@H](O[C@@H]2OC(CO)[C@@H](O)[C@H](O)C2OC(=O)c2c(O)cc(O)cc2-c2cccc(O)c2)OC=C2C(=O)OCC[C@H]21 (some centres undefined) | 106% | 102% | 100% | 108% | 95.7% | 101% | 112% | 99.7% | 102% | 99.3% | 94.8% | 102% | 105% | 93.5% | 94.4% | 106% | 103% | 96.5% | –
6 | COc1ccc(-c2ccc(/C=N/NC(=O)c3[nH]c4ccc(Br)cc4c3-c3ccccc3)o2)cc1 | 18.9% | 37.1% | 68.5% | 44.2% | 49.2% | 64.6% | 21.1% | 28.5% | -22.8% (active) | 37.4% | 75.6% | -45.1% (active) | 32.4% | 10.3% | 18.3% | 63% | 39.8% | -2.91% (active) | –
7 | CC(C)NC(=O)c1cc(-c2ccc(NC(=O)Nc3ccc(N4CCN(C)CC4)c(C(F)(F)F)c3)cc2)nc2cccnc12 | -37.5% (active) | -81.4% (active) | -99.5% (active) | -87.8% (active) | -93.1% (active) | -86.9% (active) | -84.9% (active) | -42.1% (active) | -61.7% (active) | -16.6% (active) | -95.5% (active) | -96.5% (active) | -64.6% (active) | -75.6% (active) | -90.6% (active) | -97.9% (active) | -83.6% (active) | -90.9% (active) | –
8 | CONC[C@]1(C)C=C2C(=O)[C@](C)(O)C3(CC3)C(C)=C2[C@H]1O | 54.3% | -6.95% (active) | -44.2% (active) | -17.4% (active) | -14.4% (active) | -15.4% (active) | -20.4% (active) | -12.4% (active) | -58.3% (active) | 0.0161% (active) | -63.6% (active) | -84.7% (active) | 3.2% (active) | -36.3% (active) | 14.5% | -76.9% (active) | 7.08% (active) | -90.8% (active) | –
9 | COc1ccc(C(=O)Nc2ccc(-c3ccc4c(c3)NC(=O)/C4=C\c3ccc[nH]3)cc2)cc1 | 65.5% | -22.3% (active) | 51.8% | -36.8% (active) | 79.2% | 65.9% | 9.86% (active) | -0.0796% (active) | -42.8% (active) | 14.5% | 88.5% | 30.4% | -14.7% (active) | -31.9% (active) | 36.4% | 31.3% | 1.95% (active) | -70% (active) | –

Source: PubChem BioAssay (NCI)
